The list shows a part of the results. Unmarked numbers belong to inactive results. The source made the active and inactive calls. Rule as the data show it, unless noted: active = activation above about 8.9%; inactive = the rest.
Columns and labels:
[1] = test system: HIV-1 integrase (multimerization); experiment: stimulation of HIV-1 integrase oligomerization – biochemical, TR-FRET, counter-screen for LEDGF/p75 integration inhibitor project (AID 1053131); settings: TR-FRET HIV-1 integrase multimerization, at 7.7 µM, hits give high values
[2] = compounds disturbing TR-FRET signal readout – biochemical, HIV-1 IN multimerization, artefact control for LEDGF/p75-dependent integration inhibitor project, confirmation (AID 1053135;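 active = inhibition above the mean over all tested compounds plus 3 SD, which no compound reached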;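 also: 0% = integrase with antibodies and DMSO and 100% = antibodies without integrase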); settings: TR-FRET optical interference counterscreen, at 7.7 µM, hits give high values
[3] = test system: HIV-1 integrase / human LEDGF/p75 complex; experiment: blockers of LEDGF/p75-dependent integrase activity – biochemical, TR-FRET, confirmation (AID 1053136; in the data active = inhibition above about 14%); settings: TR-FRET LEDGF/p75-dependent HIV-1 integration, at 3.7 µM, hits give high values

COc1cc(NC(=O)COC(=O)c2ccc([N+](=O)[O-])s2)cc(OC)c1OC
activation [1]: -0.28% | inhibition [2]: 1.01% | inhibition [3]: 51.5% (active)

Cc1sc2nc(SCC(=O)c3ccc(O)c(O)c3)n(Cc3ccco3)c(=O)c2c1C
activation [1]: 8.33% | inhibition [2]: -41.9% | inhibition [3]: 39.2% (active)

Cc1cc2c(c(=O)n1Cc1ccco1)C(c1ccccc1)C(C#N)=C(N)O2 (centres undefined)
activation [1]: 1.58% | inhibition [2]: -5.7% | inhibition [3]: -9.1%

Cc1cc(C(=O)NN=C/C=C/c2ccco2)n[nH]1
activation [1]: 10.3% (active) | inhibition [2]: -36.8% | inhibition [3]: 6.81%

CC(=O)OCC1(O)CC23CCC4c5ccoc5CCC4(C)C2CCC1C3 (centres undefined)
activation [1]: 0.06% | inhibition [2]: -0.26% | inhibition [3]: 9.45%

Clc1cc(NC2CCCCC2)ncn1
activation [1]: -0.3% | inhibition [2]: 1.2% | inhibition [3]: -4.64%

CC1(C(=O)NS(=O)(=O)c2ccccc2)CCN1C(=O)Cc1ccc(-c2ccccc2)cc1 (centres undefined)
activation [1]: -0.39% | inhibition [2]: 2.02% | inhibition [3]: 1.27%

COc1ccc(C2CC(c3cccs3)=NN2C(=O)COC(=O)c2cc3ccccc3cc2O)cc1OC (centres undefined)
activation [1]: -0.23% | inhibition [2]: 1.12% | inhibition [3]: -6.48%

CCc1cc2cc(OC)ccc2nc1SCC(=O)Nc1cc(OC)c(OC)cc1C(=O)O
activation [1]: -3.01% | inhibition [2]: 15.3% | inhibition [3]: 5.77%

CN(C)c1ccc(C(CC(=O)O)C(=O)O)cc1 (centres undefined)
activation [1]: 3.35% | inhibition [2]: -16.9% | inhibition [3]: 0.73%

O=C(O)c1ccc(NN=CC2=C(N3CCOCC3)/C(=C/c3ccccc3)CC2)cc1
activation [1]: 3.07% | inhibition [2]: -10.9% | inhibition [3]: 16.6% (active)

C=CCN1C(=O)C(O)(CC(=O)c2ccccn2)c2ccccc21 (centres undefined)
activation [1]: 0.97% | inhibition [2]: -4.84% | inhibition [3]: 0.38%

C=CCn1c2ccccc2c2nnc(SCc3[nH]c(=O)[nH]c3C(=O)CCCCC(=O)OCC)nc21
activation [1]: -0.48% | inhibition [2]: 2.45% | inhibition [3]: 24% (active)

COc1ccc(C(=O)/C=C/c2ccc(-c3ccccc3)cc2)cc1CSCC(=O)O
activation [1]: -1.35% | inhibition [2]: 6.82% | inhibition [3]: 21.8% (active)

COc1ccccc1-c1cc(C(=O)NCCCn2ccnc2)no1
activation [1]: 1.02% | inhibition [2]: -3.78% | inhibition [3]: -0.05%

Cc1ccc(-c2cnc(NC(=O)CCC(=O)N(C)Cc3ccccc3)n2C)cc1
activation [1]: 0.12% | inhibition [2]: -0.61% | inhibition [3]: -6.89%

COc1c(O)cc2oc(-c3ccc(O)c(O)c3)cc(=O)c2c1O
activation [1]: 16.2% (active) | inhibition [2]: -81.9% | inhibition [3]: 89.6% (active)

Cc1cc(SCC(=O)NCCN2C(=O)CSC2=O)nc2ccccc12
activation [1]: 0.99% | inhibition [2]: -4.97% | inhibition [3]: 1.78%

Cc1cc(=O)n2[nH]c(-c3sccc3-n3c(C)ccc3C)cc2n1
activation [1]: 4.52% | inhibition [2]: -16.3% | inhibition [3]: 1.35%

Cc1ccc(C(=O)N2CCCc3ccccc32)c(Cl)c1
activation [1]: -0.4% | inhibition [2]: 2.02% | inhibition [3]: 1.35%

O=C(O)CCC(=O)Nc1ccc(N2CCOCC2)cc1
activation [1]: 0.12% | inhibition [2]: -0.6% | inhibition [3]: 1.39%

CSc1nc(N)c(C#N)c(-c2ccccc2Cl)c1C#N
activation [1]: -0.67% | inhibition [2]: 3.41% | inhibition [3]: 0.36%

Cc1ccc(C(=O)N/C(=C/c2cccs2)C(=O)N2CCCCC2)cc1
activation [1]: -0.16% | inhibition [2]: 0.87% | inhibition [3]: 0.33%

NC1=NN(c2cccc(C(=O)O)c2)C(=O)C1
activation [1]: 12.3% (active) | inhibition [2]: -62% | inhibition [3]: -2.77%

CN(Cc1ccc(F)cc1)C(=O)CN1C(=O)c2ccccc2S1(=O)=O
activation [1]: -1.2% | inhibition [2]: 4.33% | inhibition [3]: -12.2%

Oc1c(CN2CCOCC2)ccc(CN2CCOCC2)c1O
activation [1]: -0.48% | inhibition [2]: 1.64% | inhibition [3]: 15.7% (active)

Cc1cc(Oc2ccc(Cl)cc2)nc(SCC(=O)c2ccccc2)n1
activation [1]: -0.31% | inhibition [2]: 1.56% | inhibition [3]: -0.68%

Cc1ccc(C(=O)OC(C)CN2CCOCC2)cc1 (centres undefined)
activation [1]: 0.25% | inhibition [2]: -1.23% | inhibition [3]: -2.32%

— PubChem BioAssay
